Screens as filed in PubChem BioAssay.
A selection: hits, their analogues and other compounds. The true share with any hit is near 21%.
DRD3 antagonist: qHTS of D3 Dopamine Receptor Antagonist: qHTS; D(3) dopamine receptor (Homo sapiens), P35462; 2.5% of 360,000 active; max response, negative = inhibition, %; D3R cells, DiscoveRx beta-arrestin luminescence, antagonist mode; hits give low values; in the data active means max response below about -50%; inconclusive means no clear call, values can overlap the other calls; further: on the % scale 0 is the no-effect control and ±100 the full control effect
Target sequence (P35462 whole entry, looked up): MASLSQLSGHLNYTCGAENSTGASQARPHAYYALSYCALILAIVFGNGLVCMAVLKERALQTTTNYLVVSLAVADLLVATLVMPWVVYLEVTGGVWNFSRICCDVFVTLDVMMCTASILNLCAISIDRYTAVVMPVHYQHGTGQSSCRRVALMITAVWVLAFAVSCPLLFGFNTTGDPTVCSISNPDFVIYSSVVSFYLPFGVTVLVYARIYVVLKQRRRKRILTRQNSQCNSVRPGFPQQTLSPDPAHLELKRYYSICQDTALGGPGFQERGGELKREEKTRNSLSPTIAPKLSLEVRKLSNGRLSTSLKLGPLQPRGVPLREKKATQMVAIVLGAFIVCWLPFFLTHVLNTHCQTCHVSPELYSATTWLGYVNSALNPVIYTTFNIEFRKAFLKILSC
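Cells expressing the human receptor were seeded at 1500 cells/well, incubated overnight at 37 degrees C in 5% CO2, then exposed to library compounds with dopamine controls for 90 minutes at 37 degrees C before luminescent detection.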
IL-1B inflam inh: qHTS for Inhibitors of Inflammasome Signaling: IL-1-beta AlphaLISA Primary Screen; THP-1 LPS/ATP IL-1B secretion, AlphaLISA, 16 h; hits give low values; activity change, % at 57.5 µM; 4.7% of 360,000 active; AID 743279, 2014; in the data active means activity change below about -50%; inconclusive means mostly about -30% to -49%; further: on the % scale 0 is the no-effect control and ±100 the full control effect
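Secreted IL-1B measured by AlphaLISA bead assay after 16 h compound exposure of THP-1 cells; compounds (final up to 57.5 uM) added 1 h before LPS (250 ng/mL) and ATP (1.25 mM) stimulation; lower signal means less secretion.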
TDP1 cell CPT: qHTS for Inhibitors of human tyrosyl-DNA phosphodiesterase 1 (TDP1): qHTS in cells in presence of CPT | chicken DT40 Tdp1-/-;hTDP1 cells + 20 nM CPT, ATP luminescence, 48 h | Potency, µM (doses to about 46.2 µM), inactives show top-dose activity change, negative = growth inhibition, actives largely listed as inhibitors | 12% of 420,000 active | AID 686979, 2013; further: potency means the concentration at half of the fitted maximal effect; on the % scale 0 is the no-effect control and ±100 the full control effect; nearly all actives have a fitted effect of over 55% in size
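Cell growth measured by CellTiter-Glo luminescence after a minimum 48 h, 37 C compound exposure with 20 nM CPT in Tdp1-knockout DT40 cells stably expressing hTDP1, seeded 400/well; qHTS titration format.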
D3 ag: qHTS of D3 Dopamine Receptor Agonist: qHTS; D3R DiscoveRx beta-arrestin cells, luminescence, 90 min; max activation, %; 0.58% of 410,000 active; AID 652048, 2013; in the data active means max activation above about 30%; further: 0% is about no effect
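Agonist mode: compounds and dopamine controls were applied to plated cells for 90 min at 37 degrees C after an overnight attachment at 1500 cells/well. Luminescent read-out followed 30 - 60 minutes at room temperature with DiscoveRx detection reagent.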
TDP1 cell noCPT: qHTS for Inhibitors of human tyrosyl-DNA phosphodiesterase 1 (TDP1): qHTS in cells in absence of CPT; DT40 Tdp1-/- hTDP1 cells, no CPT, ATP luminescence, 48 h; Potency, µM (top dose mostly 46.2 µM), for the others: top-dose activity change, negative = growth inhibition, usual class: inhibitors; 15% of 420,000 active; AID 686978, 2013; further: potency means the concentration at half of the fitted maximal effect; on the % scale 0 is the no-effect control and ±100 the full control effect; nearly all actives have a fitted effect of over 55% in size
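Camptothecin absent (DMSO only). Human TDP1-complemented DT40 knockout cells, 400 cells/well, 37 °C for minimum 48 hr; ATP measured via CellTiter-Glo, 30 min dark incubation, luminescence.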
ClpP mod: qHTS Assay for Activators of ClpP; ATP-dependent Clp protease proteolytic subunit (Bacillus subtilis (strain 168)), P80244; purified B. subtilis ClpP, FRET peptide cleavage, 20 min; Potency, µM (doses to about 57.5 µM), for inactives: at the highest dose activity change, negative = active; 1.9% of 340,000 active; AID 651965, 2013; active means well fitted falling curve with a large enough effect; inconclusive means small, poorly fitted or top-dose-only effect; inactive means no such curve, though single readings can be large or run the other way; further: potency means the concentration at half of the fitted maximal effect; the source files actives as falling curves though it sought activators and does not explain the sign; nearly all actives have a fitted effect of over 65% in size
Target sequence (P80244 whole entry, looked up): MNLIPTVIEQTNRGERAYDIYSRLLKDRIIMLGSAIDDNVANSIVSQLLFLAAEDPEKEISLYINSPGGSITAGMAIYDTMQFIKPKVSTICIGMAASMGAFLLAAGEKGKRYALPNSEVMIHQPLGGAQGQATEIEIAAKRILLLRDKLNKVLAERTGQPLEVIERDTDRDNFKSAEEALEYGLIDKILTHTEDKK
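FRET quenching reversal measured ClpP activation: 10 microg/mL B. subtilis ClpP at pH 8 with the FRET-FV decapeptide, read at 430 nm after 320 nm excitation. The 20-min minus 0-min signal was scaled between DMSO/no-enzyme wells and ADEP (5.8 microM final).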
Numbers without * were called inactive. Unless noted, the call rests on the fitted dose curve; in most records, active means well fitted inhibition curve with a large enough effect; inconclusive means small, poorly fitted or top-dose-only effect; inactive means flat fitted curve, though single readings scatter.

For COc1ccc([N+](=O)[O-])c(C=CC(=O)c2ccccn2)c1 the results were DRD3 antagonist inconclusive, IL-1B inflam inh -105*, TDP1 cell CPT 5.2µM*, D3 ag -9, TDP1 cell noCPT 2.3µM* and ClpP mod 2%.
Screening O=C(CN1CCOCC1)Nc1nc(-c2ccc3c(c2)CCN3S(=O)(=O)c2ccccc2)cs1 returned DRD3 antagonist 17, IL-1B inflam inh -21, TDP1 cell CPT inconclusive, D3 ag 7, TDP1 cell noCPT inconclusive and ClpP mod 2%.
`COc1ccc(CCNC(=O)CSc2nnc(C(C)N(C)C)n2Cc2ccccc2)cc1OC` (stereo not drawn) gave DRD3 antagonist 7, IL-1B inflam inh 16, TDP1 cell CPT 15%, D3 ag -2 and TDP1 cell noCPT -4%.
`CC(=O)OC1C[C@@]2(C)C(c3ccoc3)OC(=O)C3O[C@@]32[C@]2(C)C(OC(C)=O)CC3C(C)(C)C(OC(C)=O)CC(OC(C)=O)[C@@]3(C)C12` (stereo partly drawn) gave TDP1 cell CPT 4% and TDP1 cell noCPT -14%.
For CC(=O)CCC(=O)NC1CCCc2c1cnn2-c1ccc(C(C)(C)C)cc1 (stereo not drawn) the results were DRD3 antagonist 28, IL-1B inflam inh 49, TDP1 cell CPT inconclusive, D3 ag 29, TDP1 cell noCPT inconclusive and ClpP mod 0%.
O=C1NC(=O)C2(CCCc3ccccc32)N1 (stereo not drawn) was read as DRD3 antagonist -10, IL-1B inflam inh 2, TDP1 cell CPT -6%, D3 ag 10, TDP1 cell noCPT -11% and ClpP mod 1%.
`NC(=O)c1ccccc1NS(=O)(=O)c1ccc2c(c1)OCCO2` gave DRD3 antagonist -28, IL-1B inflam inh 0, TDP1 cell CPT -8%, D3 ag 0, TDP1 cell noCPT -2% and ClpP mod 25µM*.
For C/C(N)=C(/C#N)C(=O)CSc1cc(C)c2cc(C)cc(C)c2n1 the results were DRD3 antagonist 9, IL-1B inflam inh 0, TDP1 cell CPT inconclusive, D3 ag 5 and TDP1 cell noCPT inconclusive.
`Nc1ncnc2c1ncn2COC(CO)CO` gave TDP1 cell CPT 0.32µM*, TDP1 cell noCPT 0.71µM* and ClpP mod -1%.
`O=C(CCC1CCCCC1)NCCN1C2=NC[C@H](Cc3ccc(O)cc3)N2C[C@H]1Cc1ccc(O)cc1` gave DRD3 antagonist inconclusive, IL-1B inflam inh -4, TDP1 cell CPT inconclusive, D3 ag -47, TDP1 cell noCPT inconclusive and ClpP mod -1%.
Screening CCCCCn1c(=O)[nH]c2cc(C(=O)N3CCN(c4ccc(C(C)=O)cc4)CC3)ccc2c1=O returned DRD3 antagonist 4, IL-1B inflam inh -21, TDP1 cell CPT 15µM*, D3 ag 3 and TDP1 cell noCPT 15µM*.
Cc1ccc2c(c1)C(c1ccccc1)N(C(=O)c1ccc(S(=O)(=O)N3CCCCC3)cc1)CC(=O)N2 (stereo not drawn) was read as TDP1 cell CPT inconclusive, D3 ag -4, TDP1 cell noCPT inconclusive and ClpP mod 0%.
Cc1nc2scc(C)n2c(=O)c1S(=O)(=O)N1CCN(c2ccccc2)CC1 was read as DRD3 antagonist -2, IL-1B inflam inh 33, TDP1 cell CPT -6%, D3 ag -10 and TDP1 cell noCPT -16%.
CCCn1c(/C=C/c2ccco2)nc2ccccc21 was read as DRD3 antagonist 8, IL-1B inflam inh -16, TDP1 cell CPT 16µM*, D3 ag 3, TDP1 cell noCPT inconclusive and ClpP mod -27%.
O=C(N/N=C/c1c[nH]c2ccccc12)c1cc(-c2ccc3ccccc3c2)n[nH]1 was read as DRD3 antagonist 17, IL-1B inflam inh -99*, TDP1 cell CPT 3.7µM*, D3 ag 9, TDP1 cell noCPT inconclusive and ClpP mod -24%.
`COc1ccc(C2=NOC(Cn3nc(C(=O)NCc4ccccc4OC)cc3-c3ccccc3)C2)cc1` (stereo not drawn) gave DRD3 antagonist 65, IL-1B inflam inh 3, TDP1 cell CPT 23µM*, D3 ag 5, TDP1 cell noCPT 21µM* and ClpP mod -5%.
CC1C(=O)N(Cc2cn(CCC3OCCO3)nn2)CCS(=O)(=O)N1Cc1ccc(-c2cccc(N(C)C)c2)cc1 (stereo not drawn) was read as DRD3 antagonist 0, IL-1B inflam inh -6, TDP1 cell CPT 9.2µM*, D3 ag -8, TDP1 cell noCPT 16µM* and ClpP mod 4%.
Screening Cc1cccc(-c2noc(CCCC(=O)NC3CCCC3)n2)c1 returned DRD3 antagonist 10, IL-1B inflam inh 27, TDP1 cell CPT inconclusive, D3 ag 7 and TDP1 cell noCPT inconclusive.
COc1cc2c(cc1OC)C(COc1ccc3c(C)cc(=O)oc3c1)N(C(=O)Cc1ccccc1)CC2 (stereo not drawn) was read as TDP1 cell CPT inconclusive, D3 ag 1, TDP1 cell noCPT inconclusive and ClpP mod -1%.
CN(Cc1ccc(Cl)cc1Cl)C(=O)c1cc(=O)c2ccccc2o1 was read as DRD3 antagonist -17, IL-1B inflam inh -13, TDP1 cell CPT inconclusive, D3 ag 0 and TDP1 cell noCPT 23µM*.
`Cc1ccc(C)c(NC(=O)Cn2cc(C(=O)c3cccs3)c3ccccc32)c1` gave TDP1 cell CPT 18µM*, D3 ag -4, TDP1 cell noCPT 21µM* and ClpP mod inconclusive.
Screening C/C1=C\CCC2C(/C=C(\C)CC1)OC(=O)C2CN1CCCCC1 (stereo not drawn) returned DRD3 antagonist -10, TDP1 cell CPT 10µM*, D3 ag -26 and TDP1 cell noCPT inconclusive.
`COCCn1c(Cc2ccccc2)nnc1SC(C)C(=O)NC1CC1` (stereo not drawn) gave DRD3 antagonist 6, IL-1B inflam inh 8, TDP1 cell CPT 1%, D3 ag 13, TDP1 cell noCPT 23% and ClpP mod -2%.
`O=C1[C@H]2CCC=C[C@H]2[C@H](c2cccc(Br)c2)N1Cc1ccccc1` gave DRD3 antagonist -24, IL-1B inflam inh 14, TDP1 cell CPT inconclusive, D3 ag -23, TDP1 cell noCPT 13µM* and ClpP mod -1%.
